Most compounds without a hit are left out; they make up all but 11% or so of the library.
VACV mCherry inh – inhibitors of vaccinia virus infection (mCherry reporter signal). Vaccinia virus mCherry reporter infection, fluorescence. Potency, µM (doses to about 36.5 µM), for the others: at the top dose activity change, negative = inhibition, actives largely listed as inhibitors. 310,000 tested, 0.63% active; calls by dose curve; tested in A549 cells; also: % is scaled to controls: 0 for no effect and ±100 for the full control effect; nearly all actives have a fitted effect of over 35% in size
Pf growth 96h – P. falciparum growth inhibition at 96 hours | P. falciparum luciferase reporter growth, 96 h | Potency, µM (series often up to 28.7 µM), without a hit: top-dose activity change, negative = inhibition, most hits filed as inhibitors | 320,000 tested, 6.9% active; also: % is scaled to controls: 0 for no effect and ±100 for the full control effect
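Infected RBCs, 2% Hct / 0.05% parasitemia final; luciferase-reporter P. falciparum; cpd 96 h, 37 C, 5% CO2; luciferase detection reagent; luminescence.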
HCV inhibitor – HCV inhibition; 340,000 tested, 3.4% active; AID 651820; Huh7.5.1 HCVcc-Cre infection, luciferase reporter, 44 h; Potency, µM (highest dose often 41.8 µM), for inactives: top-dose activity change, negative = inhibition, hits mostly inhibitors; also: % is scaled to controls: 0 for no effect and ±100 for the full control effect
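Luciferase read-out (15 sec integration) after a 15 min room-temperature substrate step quantifies HCVcc-Cre infection. Cells, 1,000 per well, had compound added 4 h post-plating, then virus at ~0.5 moi, and were cultured 44 h.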
Pf growth 48h – inhibits P. falciparum growth in the first generation, 48 h | P. falciparum luciferase growth in erythrocytes, 48 h | Potency, µM (series often up to 28.7 µM), inactives show at the top dose activity change, negative = inhibition, usual class: inhibitors | 310,000 tested, 5.9% active | AID 504832; also: % is scaled to controls: 0 for no effect and ±100 for the full control effect
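Cell-based growth assay: transgenic P. falciparum expressing firefly luciferase, cultured in red cells within RPMI 1640 containing 0.5% w/v Albumax, 24 mM bicarbonate and gentamycin. A drop in luciferase activity indicates inhibition.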
NS1 function inh – blocks influenza NS1 protein function. AID 2326. Potency, µM (series often up to 46.1 µM), for the others: at the highest dose activity, positive = more growth. 270,000 tested, 0.4% active; calls by dose curve; also: actives are rising curves; nearly all actives have a fitted effect of over 50% in size
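Compounds were scored for reversing the slow growth caused by influenza A NS1 in S. cerevisiae, measured by optical density at 600 nm. Assay medium contained 2% galactose at pH 6.0; NS1-free yeast of the same strain were the positive control.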
VACV Venus inh – inhibitors of vaccinia virus (Venus reporter); Potency, µM (titrated, usually from 36.5 µM), inactives show top-dose activity change, negative = inhibition, most hits filed as inhibitors; Vaccinia virus Venus reporter expression, fluorescence; 330,000 tested, 0.46% active; calls by dose curve; tested in A549 cells; also: % is scaled to controls: 0 for no effect and ±100 for the full control effect; nearly all actives have a fitted effect of over 30% in size
Starred values were filed as active, the others as inactive; i = inactive; ? = inconclusive; · = not tested or not shown; [ ] = another dose, or the depositor's remark. Unless noted, calls follow the shape of the dose curve; as a rule, active = well fitted inhibition curve with a large enough effect; inconclusive = small, poorly fitted or top-dose-only effect, or another doubt; inactive = no such curve, though single readings can be large or run the other way. Potency is read from the fitted curve at half-maximal effect.

SMILES | VACV mCherry inh | Pf growth 96h | HCV inhibitor | Pf growth 48h | NS1 function inh | VACV Venus inh
Cc1cc(OCC(=O)NCc2ccccn2)cc(C)c1Br | i | ? | 12% | 14% | -8% | -10%
CN(Cc1ccc(OCC(O)CN2CCCCC2)cc1)Cc1ccnc2ccccc12 (stereo not given) | ? | 3% | 5.6µM* | 12µM* | 3% | ?
CC1(c2ccccc2)O[C@@H]2C[C@H]3[C@@H]4CCC5=CC(=O)C=C[C@]5(C)[C@@]4(F)[C@@H](O)C[C@]3(C)[C@]2(C(=O)CO)O1 (stereo not given in full) | ? | 1.9µM* | -8% | 0.83µM* | -5% | ?
CC(Oc1ccc(F)cc1)C(=O)Nc1cc(C(F)(F)F)ccc1-n1cncn1 (stereo not given) | i | 0.41µM* | ? | 0.59µM* | · | -13%
CC[C@H]1OC(=O)[C@H](C)[C@@H](O[C@H]2C[C@@](C)(OC)[C@@H](O)[C@H](C)O2)[C@H](C)[C@@H](O[C@@H]2O[C@H](C)C[C@H](N(C)C)[C@H]2O)[C@](C)(O)C[C@@H](C)C(=NOCOCCOC)[C@H](C)[C@@H](O)[C@]1(C)O | -23% | ? | 20% | -9% | -36% | -12%
Cc1ccc(SCCC(=O)NCCSCc2ccccc2C)cc1 | 49%[1.46 µM] | ? | 4% | 40% | -133% | -22%
Cc1cccn2c(=O)c3cc(C(=O)NCC4CCCO4)c(=N)n(Cc4cccnc4)c3nc12 (stereo not given) | i | -1% | -14% | ? | -1% | -8%
CC1(C)Oc2ccc3ccc(=O)oc3c2/C(=C/Nc2cccc(O)c2)C1=O | -26% | 81% | ? | 13µM* | · | ?
COC(=O)C1=CN(Cc2ccc(C)cc2)C=C(C(=O)OC)C1c1ccc(F)c(F)c1 | -2% | 15% | ? | 6.6µM* | -8% | -11%
O=C(NNc1nc(N2CCOCC2)nc(N2CCOCC2)n1)c1ccccc1 | -18% | · | 21% | · | · | -3%
O=C(Nc1ccc(F)cc1F)c1ccc2nc(N3CCOCC3)sc2c1 | i | 12µM* | 13µM* | 80% | -11% | -7%
CC1=C(C(=O)Nc2ccc(C)cc2C)C(c2sccc2C)n2ncnc2N1 (stereo not given) | 1% | · | · | · | · | -1%
O=C(ONc1ccc(N=NC(=O)c2ccccc2O)cc1)c1ccccc1 | · | 103% | 5% | 97% | -4% | ·
O=S(=O)(Nc1ccc(-c2ccc3nncn3n2)cc1)c1cc(F)ccc1F | ? | -10% | 5% | ? | · | -11%
Cc1ccc(C#CC[N+]2(C)CCCCC2)cc1 | -4% | 1.9µM* | 15% | 6.6µM* | 0% | -6%
Cn1c(=O)oc2cc(S(=O)(=O)NCCC(=O)NCc3ccc(F)cc3)ccc21 | -18% | 13µM* | -9% | 4% | -7% | -14%
CCOC(=O)c1c(C)[nH]c(-c2csc(N)n2)c1C | ? | ? | ? | 2.9µM* | · | -24%
O=C1c2ccccc2C(=O)N1CCN1CCOCC1 | -3% | 25% | 9% | · | 1% | -5%
O=c1[nH]c(O)c(N=Nc2ccc(S(=O)(=O)N3CCOCC3)cc2)c(=O)[nH]1 | i | ? | 3% | -27% | 4% | -3%
N#CCCN1CCN(S(=O)(=O)c2ccc(S(=O)(=O)NCc3ccccc3)cc2)CC1 | · | ? | 3% | 12% | 5% | ·
CN(C)CCCN(C(=O)c1ccc2c(c1)CCCC2)c1nc2c(F)cccc2s1 | -30% | ? | 7.9µM* | 9.3µM* | 3% | -20%
CC(C)C(=O)N1CCN(c2ccc(NC(=S)NC(=O)c3cc4ccccc4o3)cc2)CC1 | -10% | 5.2µM* | -29% | 0% | 11% | -9%
COc1cccc(/C=C/C(=O)Nc2ccc3nc4n(c(=O)c3c2)CCCC4)c1OC | · | ? | ? | 2.1µM* | · | ·
NC(=O)c1c(NC(=O)c2cccs2)sc2c1CCCCCC2 | ? | 14% | 10µM* | 58% | -73% | -27%
O=C(Nc1ccccc1)C(=O)c1c[nH]c2ccccc12 | -21% | 25% | -20% | 252% | -16% | -22%
CC(C)Oc1ccc(C(=O)NCC(=O)N2CCN(S(=O)(=O)/C=C/c3ccccc3)CC2)cc1 | · | ? | ? | 15µM* | · | ·
C[N+]1=C(/C=C/Nc2ccccc2Cl)C(C)(C)c2ccccc21 | 34% | ? | ? | 12µM* | -8% | 104%
COc1cccc(/C=C2\Oc3ccc(O)cc3C2=O)c1O | -5% | -10% | -5% | 5.2µM* | -31% | 63%
CN(C)S(=O)(=O)c1ccc(Cl)c(NC(=O)CN2CCN(Cc3ccc4c(c3)OCO4)CC2)c1 | · | 0% | ? | ? | 1% | ·
